Vaccinia Venus = inhibitors of vaccinia virus (Venus reporter) | Vaccinia virus Venus reporter expression, fluorescence | Potency, µM (highest dose often 36.5 µM), for inactives: at the highest dose activity change, negative = inhibition, actives largely listed as inhibitors | hit rate 0.46% among 330,000 | AID 720580; calls by dose curve; tested in A549 cells; also: potency is read from the fitted curve at half-maximal effect; % is scaled to controls: 0 for no effect and ±100 for the full control effect; nearly all actives have a fitted effect of over 30% in size
MARV entry inh = inhibitors of Marburg virus binding or cell entry; Marburg virus pseudotyped entry inhibition, cell reporter; Potency, µM (top dose mostly 37.8 µM), for inactives: at the top dose activity change, negative = inhibition, hits mostly inhibitors; hit rate 1.8% among 300,000; AID 540276; calls by dose curve; tested in HEK293 cells; also: potency is read from the fitted curve at half-maximal effect; % is scaled to controls: 0 for no effect and ±100 for the full control effect
VACV mCherry inh = vaccinia inhibition (mCherry reporter); Vaccinia virus mCherry reporter infection, fluorescence; Potency, µM (highest dose often 36.5 µM), for inactives: top-dose activity change, negative = inhibition, usual class: inhibitors; hit rate 0.63% among 310,000; AID 720579; calls by dose curve; tested in A549 cells; also: potency is read from the fitted curve at half-maximal effect; % is scaled to controls: 0 for no effect and ±100 for the full control effect; nearly all actives have a fitted effect of over 35% in size
Lassa entry inh = blocks Lassa virus binding to or entry into cells; Lassa virus pseudotype entry inhibition, cell reporter; Potency, µM (titrated, usually from 37.9 µM), for the others: at the top dose activity change, negative = inhibition, hits mostly inhibitors; hit rate 1.2% among 300,000; AID 540256; calls by dose curve; tested in HEK293 cells; also: potency is read from the fitted curve at half-maximal effect; % is scaled to controls: 0 for no effect and ±100 for the full control effect; nearly all actives have a fitted effect of over 50% in size
Shiga inhibitor = inhibitors of Shiga toxin in Vero cells | Vero cells, Shiga toxin protein synthesis inhibition reporter | inhibition, % at 38.7 µM | hit rate 9.2% among 290,000 | AID 2315; in the data active = inhibition mostly above about 28%, no sharp cut-off; inactive = mostly below about 43%; also: 0% is about no effect
CHX counter = affects cycloheximide protein synthesis inhibition readout, counter-screen; hit rate 12% among 300,000; cell reporter, cycloheximide protein synthesis inhibition counterscreen; max response, %; in the data active = max response mostly above about 13%, no sharp cut-off; inactive = mostly below about 14%; also: read at 38.3 µM for the half of the compounds with a filed dose; 0% is about no effect
Numbers without * were called inactive; i = inactive; ? = inconclusive; / = not tested or not shown; + = active, no number; [ ] = another dose, or the depositor's remark. Many of the other results were omitted from the sample, so hits are more common in it than they were.

SMILES	Vaccinia Venus	MARV entry inh	VACV mCherry inh	Lassa entry inh	Shiga inhibitor	CHX counter
O=C(Nc1ccc(NC(=O)c2cccnc2)cc1)c1ccccc1	-0.2%	5.6%[46.1 µM]	-4.4%	0.4%	17.1	1.2
C=CCNC(=S)Nc1ccc2nsnc2c1	-16.3%	13.4%	-13.2%	13.1%	11.2	-0.4
COc1ccc(CCN(Cc2cc3ccc(C)cc3[nH]c2=O)C(C)=O)cc1OC	-8.1%	-6.1%[46.1 µM]	-13.1%	-8.4%	-5.1	-2.6
O=C(CCn1c(=O)c2ccccc2n(Cc2cc(=O)n3ccccc3n2)c1=O)NCc1ccco1	-2.3%	17.8%	-13.7%	17.8%	-19.9	-6.2
COc1cc2c(cc1NC(=O)COC(=O)CNC(=O)c1ccccc1)oc1ccccc12	-12.3%	-10.4%[46.1 µM]	-9.6%	23.6%	48.8*	31.5*
O=C(NCc1ccccc1)C1CCCN1C(=O)Nc1ccccc1[N+](=O)[O-] (stereo unspecified)	/	/	/	/	-6.3	1.3
Cc1nn(-c2ccccc2)c(N)c1Sc1ccc([N+](=O)[O-])cc1	-8.5%	-12.3%	i	3.0%	12.4	20.4*
Cc1ccc(C(=O)CSc2nnc3c4ccccc4nc(C(C)(C)C)n23)cc1	-7.9%	6.31µM*	-4.3%	?	6.2	-2.8
CC1=NN(Cc2ccccc2)C(=O)/C1=C\c1ccc(N(C)C)cc1	-1.8%	4.7%	/	-3.4%	32.3*	31.0*
Cc1ccccc1-n1c(O)c(C=Nc2ccc3c(c2)OCO3)c(=O)[nH]c1=O	-5.0%	15.1%	i	8.2%	-10.0	-2.3
CC1CCCCN1C(=O)COC(=O)C1CCN(S(=O)(=O)c2c(Cl)cccc2Cl)CC1 (stereo unspecified)	-17.8%	-3.6%	-13.9%	16.0%	-10.4	-2.8
CSc1ccc(/C=C/C(=O)OCC(=O)N(C)CCC#N)cc1	/	5.3%	/	16.7%	31.2*	19.9*
CCOc1ccc(C2c3[nH]c4ccccc4c3CCN2C(=O)Cc2cccc(OCC)c2OCC)cc1 (stereo unspecified)	-20.7%	/	-24.3%	?	/	/
COC(=O)c1[nH]c2cc(C)ccc2c1NC(=O)CN1CCCc2ccccc21	-18.2%	?	/	-5.8%	i	47.7*
COc1ccc(N=Cc2cccc(C)c2O)cc1Cl	-1.9%	20.1%	-10.7%	?	-2.5	-1.5
COc1ccc(CNC(=O)CS(=O)(=O)c2cccc3nsnc23)cc1	-5.9%	/	-12.4%	4.5%[46.1 µM]	/	/
COCc1c(C(=O)NC2CCCCC2)cnn1-c1nccc(-c2cc(C)sc2C)n1	-0.6%	/	-1.9%	/	/	/
CCOC(=O)c1c(C)[nH]c(C(=O)OC(C)C(=O)NC2(C#N)CCCCC2)c1C (stereo unspecified)	-19.1%	/	i	/	/	/
Cc1ccc(S(=O)(=O)N2CCN(C(=O)CC(C)C)CC2)cc1	-7.3%	14.8%[46.1 µM]	-20.4%	?	80.9*	31.8*
O=C(c1cccs1)N1CCCc2cc(NS(=O)(=O)c3ccc(F)cc3)ccc21	-12.5%	/	-12.8%	?	/	/
Cn1c(N)c(C(=O)COC(=O)CSc2ccc3ccccc3c2)c(=O)n(C)c1=O	/	20.5%	/	-6.7%	31.2	-4.7
Cc1ccc(NC(=O)Cn2cccc2)cc1Cl	/	-24.6%	/	2.6%	-1.0	8.5
O=C(NC(=S)Nc1ccccn1)c1ccco1	-1.1%	?	-12.8%	?	57.8*	46.6*
O=C(NCc1ccco1)c1ccc2c(c1)OCCO2	-18.3%	37.2%[46.1 µM]	i	?	26.4*	23.9*
CC(C)Oc1ccc(C(=O)Nc2cc(S(=O)(=O)N3CCOCC3)ccc2N2CCOCC2)cc1	-29.1%	?	-12.6%	12.6µM*	/	/
SMILES	Vaccinia Venus	MARV entry inh	VACV mCherry inh	Lassa entry inh	Shiga inhibitor	CHX counter
CC(C)n1cc(/C=C/c2cc[n+](C)cc2)c2ccccc21	125.9%	2.51µM*	?	?	-1.0	-2.4
O=C(Nc1ccc2nc(-c3ccc(Br)o3)[nH]c2c1)c1cccs1	-11.3%	?	30.6%	?	52.4*	44.8*
O=C(N[C@@H](Cc1ccccc1)C(=O)O)c1cccs1	-5.4%	1.9%[46.1 µM]	i	2.8%	18.2	-1.0
COc1cc(C2c3[nH]c4ccccc4c3C[C@H]3C(=O)N(C4CC4)CC(=O)N23)ccc1OC(C)C (stereo partly specified)	-0.7%	?	-6.8%	22.1%[46.1 µM]	-7.3	-6.7
CCCCOc1[nH]c2nc(-c3ccco3)n(Cc3ccco3)c(=N)c2c1C#N	-23.4%	6.1%	?	0.1%	6.1	15.6*
Cc1ccc2oc(C(=O)NCC(c3ccco3)N3CCCC3)c(C)c2c1 (stereo unspecified)	/	/	/	/	40.7	20.4*
Cc1ccccc1/C=C\c1nc2ccccc2c(=O)[nH]1	?	?	-17.0%	?	89.2*	45.8*
O=C(NC1CCCCCC1)c1ccc(CN2CCOCC2)cc1	-3.8%	?	i	-4.8%	95.9*	40.6*
